Screens from PubChem BioAssay.
A selection: hits, their analogues and other compounds. The true share with any hit is near 5.7%.
rCAG RNA binder: binders of r(CAG) RNA repeats, primary screen, biochemical, fluorescence; AID 651821, 2012; actives 1.3% (n = 370,000); r(CAG) RNA repeat, TO-PRO-1 dye displacement fluorescence; inhibition, % at 3 µM;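 active = inhibition above the plate cutoff, the mean of all test compounds on that plate plus 3 SD, cut at about 35% in these data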;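 also: 0% = DMSO alone and 100% = 100 µM mitoxantrone as full dye displacement; higher means more dye released from RNA so lower well fluorescence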
Myeloid diff 2: induction of myeloid progenitor differentiation, primary screen, cell-based, flow cytometry, MLPCN library; ER-HoxA9 myeloid progenitors, lysozyme-GFP differentiation; calls only at 10 µM; actives 1% (n = 360,000);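 active = normalized GFP-positive differentiation at or above the plate's own cutoff, the solvent-only control mean plus 3 SD; inconclusive = no clear call, values can overlap the other calls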;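 also: cells exposed to compound for four days before flow analysis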
NR3A LBD binder: binders of NR3A ligand-binding domain, primary screen, biophysical, differential scanning fluorimetry, uHTS | actives 2.5% (n = 340,000) | Tm shift relative to glycine control, % at 25 µM | AID 1259313, 2017 | NR3A LBD differential scanning fluorimetry, Tm shift; 0% = protein alone, 100% = glycine-bound protein;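 active = melting temperature shift of at least 10% of the positive control shift, at one fixed dose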
FAS TE block: FAS thioesterase domain inhibitors, primary screen, biochemical, fluorescence intensity, uHTS; Fatty acid synthase (Homo sapiens), P49327; recombinant FAS-TE, OMFH fluorogenic substrate, fluorescence endpoint; inhibition, % at 15 µM; actives 0.67% (n = 360,000); AID 602261, 2012;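 active = compounds whose normalised, plate-corrected inhibition of enzyme fluorescence in the single-dose primary screen is 50% or more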;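 also: 0% = DMSO with enzyme and 100% = substrate without enzyme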
Target sequence (P49327 whole entry, looked up, the tested form may be a part): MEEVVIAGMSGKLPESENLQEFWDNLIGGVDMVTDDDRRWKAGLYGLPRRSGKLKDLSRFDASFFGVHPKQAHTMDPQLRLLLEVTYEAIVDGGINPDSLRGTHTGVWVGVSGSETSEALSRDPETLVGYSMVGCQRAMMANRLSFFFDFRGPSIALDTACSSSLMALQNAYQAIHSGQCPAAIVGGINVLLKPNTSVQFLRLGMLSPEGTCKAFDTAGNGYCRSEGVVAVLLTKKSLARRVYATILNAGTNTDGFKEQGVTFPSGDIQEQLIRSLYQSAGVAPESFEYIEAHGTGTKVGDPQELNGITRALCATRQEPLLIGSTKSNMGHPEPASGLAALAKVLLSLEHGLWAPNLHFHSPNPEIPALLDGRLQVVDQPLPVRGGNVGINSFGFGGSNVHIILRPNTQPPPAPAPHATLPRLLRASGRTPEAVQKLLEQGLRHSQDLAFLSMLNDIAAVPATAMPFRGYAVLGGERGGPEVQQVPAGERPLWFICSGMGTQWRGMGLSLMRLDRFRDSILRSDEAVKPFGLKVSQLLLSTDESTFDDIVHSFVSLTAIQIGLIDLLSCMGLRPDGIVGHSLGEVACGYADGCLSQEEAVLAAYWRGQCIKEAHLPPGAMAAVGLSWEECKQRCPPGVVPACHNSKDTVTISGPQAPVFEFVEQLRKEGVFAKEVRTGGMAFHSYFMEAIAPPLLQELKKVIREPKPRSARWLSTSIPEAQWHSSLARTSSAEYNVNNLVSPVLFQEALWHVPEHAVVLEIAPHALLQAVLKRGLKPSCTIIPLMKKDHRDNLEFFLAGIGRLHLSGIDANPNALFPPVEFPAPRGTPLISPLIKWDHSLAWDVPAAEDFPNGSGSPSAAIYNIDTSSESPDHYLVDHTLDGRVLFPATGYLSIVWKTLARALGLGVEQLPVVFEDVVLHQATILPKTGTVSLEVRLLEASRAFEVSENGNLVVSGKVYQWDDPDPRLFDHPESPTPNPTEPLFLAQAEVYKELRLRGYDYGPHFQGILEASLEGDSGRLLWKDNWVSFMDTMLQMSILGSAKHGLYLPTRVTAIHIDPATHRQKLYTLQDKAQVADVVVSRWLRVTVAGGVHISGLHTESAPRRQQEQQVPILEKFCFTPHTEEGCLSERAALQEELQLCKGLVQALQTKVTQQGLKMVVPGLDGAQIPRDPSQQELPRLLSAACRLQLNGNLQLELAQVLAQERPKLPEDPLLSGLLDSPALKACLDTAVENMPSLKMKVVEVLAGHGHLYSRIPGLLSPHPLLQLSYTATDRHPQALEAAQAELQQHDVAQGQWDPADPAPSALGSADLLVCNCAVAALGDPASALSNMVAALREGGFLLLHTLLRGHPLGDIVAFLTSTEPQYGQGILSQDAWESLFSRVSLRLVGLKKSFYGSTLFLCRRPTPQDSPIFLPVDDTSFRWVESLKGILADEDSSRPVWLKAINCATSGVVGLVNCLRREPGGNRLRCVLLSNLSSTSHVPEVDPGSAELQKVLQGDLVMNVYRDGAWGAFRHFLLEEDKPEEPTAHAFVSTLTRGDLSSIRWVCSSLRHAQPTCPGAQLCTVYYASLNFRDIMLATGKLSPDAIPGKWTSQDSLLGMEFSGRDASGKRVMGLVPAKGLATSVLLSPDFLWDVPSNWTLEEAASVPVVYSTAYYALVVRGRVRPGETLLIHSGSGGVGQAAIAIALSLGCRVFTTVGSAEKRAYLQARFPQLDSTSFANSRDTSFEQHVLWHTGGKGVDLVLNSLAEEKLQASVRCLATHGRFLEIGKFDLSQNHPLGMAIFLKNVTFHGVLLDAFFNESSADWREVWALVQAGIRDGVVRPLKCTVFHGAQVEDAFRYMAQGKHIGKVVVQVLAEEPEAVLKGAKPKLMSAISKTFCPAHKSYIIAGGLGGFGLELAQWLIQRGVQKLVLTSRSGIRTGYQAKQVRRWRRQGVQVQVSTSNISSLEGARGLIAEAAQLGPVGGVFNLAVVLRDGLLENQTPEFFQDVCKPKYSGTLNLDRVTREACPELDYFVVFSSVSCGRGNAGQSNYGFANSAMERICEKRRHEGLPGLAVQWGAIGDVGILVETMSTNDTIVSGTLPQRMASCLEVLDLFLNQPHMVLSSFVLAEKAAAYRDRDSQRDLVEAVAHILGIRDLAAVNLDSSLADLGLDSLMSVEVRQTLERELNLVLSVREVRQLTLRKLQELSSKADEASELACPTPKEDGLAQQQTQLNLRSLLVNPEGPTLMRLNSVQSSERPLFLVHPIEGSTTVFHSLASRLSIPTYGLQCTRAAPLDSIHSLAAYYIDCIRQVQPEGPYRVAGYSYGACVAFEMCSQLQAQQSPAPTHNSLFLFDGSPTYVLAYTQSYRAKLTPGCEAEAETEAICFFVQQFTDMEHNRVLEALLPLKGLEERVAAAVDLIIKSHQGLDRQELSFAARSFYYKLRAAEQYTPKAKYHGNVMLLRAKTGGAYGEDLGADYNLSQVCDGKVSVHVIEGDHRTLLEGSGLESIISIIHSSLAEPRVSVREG
MPTP block: mitochondrial permeability transition pore inhibitors, primary screen, biochemical, isolated mouse mitochondria, absorbance; Ca2+ swelling absorbance, 30 min; actives 1.4% (n = 360,000); inhibition, % at 10 µM;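 active = inhibition of 50% or more, scaled per plate between neutral and stimulator controls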;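 also: 0% = DMSO wells given calcium and 100% = 1 mM EGTA wells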
Myeloid diff CP1: inducers of myeloid progenitor differentiation, confirmation, cell-based, GFP/Mac1 flow cytometry, cherry pick 01 | actives 2% (n = 2,300) | shares compounds with Myeloid diff 2 | calls only | ER-HoxA9 myeloid progenitors, GFP/Mac1 double-positive flow;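 active = share of green or green-and-red cells above 9 and 9% in run 1 or 4 and 3% in run 2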
GFP autofluor: counter-screen for myeloid differentiation promoters: compound fluorescence; fluorescence response, % (concentration not given with the values); AID 651707; ER-HoxA9 myeloid progenitors, no estrogen, GFP autofluorescence flow cytometry; vehicle wells 0%, positive control 100%; shares compounds with Myeloid diff 2; actives 7.4% (n = 2,300);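 active = over 5% cells positive for green fluorescent reporter, or over 2% positive for both it and APC stain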;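 also: range taken on the double positive population between DMSO and positive control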
* = called active by the depositor; i = inactive; u = inconclusive; x = not tested or not shown; + = active, no number.

SMILES | rCAG RNA binder | Myeloid diff 2 | NR3A LBD binder | FAS TE block | MPTP block | Myeloid diff CP1 | GFP autofluor
Cc1cccc(-n2c(CNC(=O)COc3ccccc3)nnc2SCC(=O)Nc2nccs2)c1 | -8 | i | 1 | -6 | -1 | i | 5.4*
C[C@]12C=CC(=O)C=C1CC[C@H]1[C@@H]3C[C@@H](O)[C@](O)(C(=O)CO)[C@@]3(C)C[C@H](O)[C@@]12F | 1 | i | -3 | 0 | 3 | i | 0
COc1ccc(NC(=O)c2ccco2)cc1NC(=O)c1ccco1 | -2 | i | -2 | -4 | -2 | i | 0
CC(C)(C)NS(=O)(=O)c1ccc(CCC(=O)Nc2ccc3c(c2)OCO3)cc1 | 5 | + | -1 | -7 | 2 | i | 1
O=C(CCCn1c(=S)[nH]c2cc3c(cc2c1=O)OCO3)N1CCN(c2ncccn2)CC1 | 0 | i | -2 | 6 | 0 | i | 0
Cc1ccc(S(=O)(=O)N/N=C\C=C\c2ccccc2)cc1 | 4 | x | -32 | -6 | 0 | i | 0
COc1cc(OC)c(-c2c3cc(O)c(=O)cc-3oc3cc(O)c(O)cc23)cc1OC | i | + | 5 | -189 | 19 | i | 99*
COc1ccc(C(=O)N2CCC[C@@H]2C(=O)N2CCC[C@@H]2C(=O)NCc2ccccc2)cc1F | -1 | x | x | x | x | x | x
O=C(Cc1cccc(NC(=O)C2CCN(C(=O)C3CCC3)CC2)c1)Nc1cccc(C(=O)N2CCCC2)c1 | 4 | i | 1 | -5 | -1 | i | 0
O=C(O)c1cccc(NC2=C(Cl)C(=O)c3ccccc3C2=O)c1 | 2 | + | 1 | 3 | 4 | i | 1
N#Cc1c(NC(=O)c2ccc(Br)o2)n(-c2ccccc2)c2nc3ccccc3nc12 | 22 | + | -3 | 22 | 48 | i | 0
O=S(=O)(c1ccc(=S)[nH]c1)N1CCCC1 | 1 | + | -2 | 0 | -3 | i | 62*
C1CCCCCC(NCCN2CCNCC2)CCCCC1 | 4 | + | 0 | -4 | -4 | i | 0
O=C(Cc1cc(=O)[nH][nH]1)N/N=C/C(Cl)=C/c1ccccc1 | 29 | i | -3 | -17 | 0 | i | 0
Cc1nc(-n2[nH]c3c(c2=O)CCCC3)[nH]c(=O)c1Cc1ccccc1 | 9 | i | -1 | -6 | 0 | i | 0
COc1cccc(CNS(=O)(=O)c2ccccc2Br)c1OC | 1 | i | 0 | -4 | 2 | i | 1
COC(=O)C[C@H]1C=C[C@@H](NC(=O)C2CC2)[C@@H](CO)O1 | 0 | i | x | x | 12 | x | x
Cc1nn(-c2ccc(F)cc2)c(Cl)c1/C=N/NC(=O)c1cccc(S(=O)(=O)N2CCCC2)c1 | 4 | i | -2 | -7 | 4 | x | x
COCC(=O)N(C)[C@H]1C[C@H]2c3[nH]c4cccc(-c5cccc(F)c5)c4c3CCN2C(=O)[C@H]1[C@H](C)O | 4 | x | x | x | x | x | x
COc1cc(C(=O)NCC(c2ccco2)N2CCCC2)ccc1OCc1ccc(Cl)cc1Cl (configuration not stated) | 2 | + | -6 | 37 | -2 | i | 4
O=[N+]([O-])c1ccc2[nH]c(O)c(N=Nc3ccc(F)cc3)c2c1 | 5 | + | 0 | -7 | 4 | i | 9.8*
CC(C)(C)NCC(O)Cn1cc(C=O)c2ccccc21 (configuration not stated) | 2 | i | 0 | -8 | 0 | i | 0
O=C(NCCCN1CCOCC1)c1cccc(S(=O)(=O)N2CCc3ccccc32)c1 | -1 | i | x | 0 | 0 | x | x
COc1ccccc1N1CCN(S(=O)(=O)c2ccc3c(c2)n(C)c(=O)c(=O)n3C)CC1 | 5 | x | x | x | x | x | x
COC(=O)CSc1nnc(CNc2ccc(OC)cc2)n1C | -1 | + | 1 | -4 | 0 | i | 0
SMILES | rCAG RNA binder | Myeloid diff 2 | NR3A LBD binder | FAS TE block | MPTP block | Myeloid diff CP1 | GFP autofluor
C#CC[N+]1(CC#Cc2ccccc2)CCCC1 | 3 | + | 0 | -10 | -9 | i | 0
COc1ccc(NC(=O)Nc2ccc3c(c2)CC(=O)N([C@H](C)CO)C[C@H](C)[C@H](CN(C)Cc2ccc(C(=O)O)cc2)O3)cc1 | 32 | i | -3 | -7 | -2 | x | x
Cc1ccc(S(=O)(=O)/N=C(\N)Nc2nc(C)c3cc(C)c(C)cc3n2)cc1 | 13 | i | -1 | 9 | -1 | i | 0
CCCC(=O)C1=C(O)C(C(=O)OC)C(C)(C)CC1=Nc1ccccc1 (configuration not stated) | -10 | i | 0 | 1 | 1 | i | 0
O=C(Nc1ccc2nc(C3CC3)n(Cc3ccc(F)cc3)c(=O)c2c1)c1ccco1 | 2 | + | -6 | 24 | -3 | i | 0
O=C(NCCc1ccccc1)C1CCCN1C(=O)Nc1ccc(F)cc1 (configuration not stated) | -5 | + | 1 | -4 | 0 | i | 0
CN(C)CCCNS(=O)(=O)c1cc(Cl)ccc1Cl | 0 | i | 0 | -5 | 0 | x | x
COc1ccc(OC(=O)COc2ccccc2C)cc1 | 3 | i | 0 | 2 | 0 | x | x
COCc1cc(C)n(CC(=O)Nc2ccccc2C(=O)OC)c(=O)c1C#N | -1 | i | -2 | 1 | -2 | i | 1
CC1CCOC2(O1)C(=O)Nc1ccccc12 (configuration not stated) | -1 | i | -1 | -4 | 2 | x | x
O=C(Nc1cccc(Cl)c1)Nc1ccon1 | 3 | i | 0 | -2 | 18 | x | x
CCOC(=O)N1CCN(c2ccc(Cl)c(Cl)c2)CC1 | -8 | + | 1 | 11 | -2 | i | 0
Cc1cc(C)c(NN=c2c(=O)c3ccccc3c2=O)c(C)c1 | 1 | + | 3 | -4 | 0 | i | 0
CCNC(=O)C1CCCN(C(=O)c2cccc(OC(F)(F)F)c2)CC1 (configuration not stated) | 1 | i | x | -10 | -2 | x | x
CC(=O)c1c(C)n(CC(=O)NCc2ccc3c(c2)OCO3)c2ccccc12 | 0 | + | 0 | 11 | 2 | i | 98*
CC1CCN(C2=NC(=O)/C(=C/c3ccccc3F)S2)CC1 | -4 | i | -2 | -5 | 1 | x | x
O=S(=O)(c1ccccc1)c1nc(-c2ccco2)oc1NCc1cccnc1 | 4 | + | 0 | -6 | -1 | i | 0
CC(C1CC1)N(Cc1ccccc1)C(=S)Nc1ccccc1 (configuration not stated) | -2 | i | 1 | 5 | -2 | x | x
